# Results from PMC5540273 (PLoS ONE, 2017).
# Legend:
# Conditions in all cases: concentration: 1 μM, replicates: in singlicate; n = 1
# EPHA7 = tested on: EPHA7
# EPHA8 = tested on: EPHA8
# EPHB1 = tested on: EPHB1
# EPHB2 = tested on: EPHB2
# EPHB3 = tested on: EPHB3
# EPHB4 = tested on: EPHB4
# EPHB6 = tested on: EPHB6
# ERBB2 = tested on: ERBB2
# ERBB3 = tested on: ERBB3
# ERBB4 = tested on: ERBB4
# ERK1 = tested on: T1, ERK1
# T1 construct: gene MAPK3
# ERK2 = tested on: T2, ERK2
# T2 construct: gene MAPK1
# ERK3 = tested on: T3, ERK3
# T3 construct: gene MAPK6
# ERK4 = tested on: T4, ERK4
# T4 construct: gene MAPK4
# ERK5 = tested on: T5, ERK5
# T5 construct: gene MAPK7
# ERK8 = tested on: T6, ERK8
# T6 construct: gene MAPK15
# ERN1 = tested on: ERN1
# FAK = tested on: T7, FAK
# T7 construct: gene PTK2
# FER = tested on: FER
# FES = tested on: FES
# 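Also: KINOMEscan kinase panel screen.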
Compound,%Inh (EPHA7),%Inh (EPHA8),%Inh (EPHB1),%Inh (EPHB2),%Inh (EPHB3),%Inh (EPHB4),%Inh (EPHB6),%Inh (ERBB2),%Inh (ERBB3),%Inh (ERBB4),%Inh (ERK1),%Inh (ERK2),%Inh (ERK3),%Inh (ERK4),%Inh (ERK5),%Inh (ERK8),%Inh (ERN1),%Inh (FAK),%Inh (FER),%Inh (FES)
NCCC(NC(=O)c1cc(Br)c(-c2ccnc3[nH]ccc23)s1)c1ccccc1.O=C(O)C(F)(F)F.O=C(O)C(F)(F)F (stereo not drawn) [GSK1307810],3%,11%,4%,0%,0%,0%,27%,39%,19%,21%,4%,0%,7%,0%,0%,33%,22%,9%,3%,0%
Cl.O=C(Nc1ccc(Oc2ccc3[nH]c(NC(=O)c4ccco4)nc3c2)cc1)Nc1cc(C(F)(F)F)ccc1F [GW683134],86%,99.5%,70%,72%,24%,60%,93.7%,9%,0%,29%,0%,0%,0%,14%,0%,82%,0%,0%,0%,0%
Cn1cc(-c2ccc3c(c2)CCN3C(=O)Cc2cc(F)cc(F)c2F)c2c(N)ncnc21 [GSK2634140],3%,8%,14%,0%,11%,0%,87%,31%,0%,41%,9%,9%,0%,0%,0%,0%,11%,5%,39%,0%
Cc1ccc(NC(=O)c2cccc(N3CCCCC3)c2)cc1-c1ccc(C(=O)NCC2CC2)cc1 [GSK1917008],24%,41%,30%,0%,27%,31%,21%,0%,0%,2%,2%,0%,100%,23%,0%,51%,17%,15%,16%,21%
O=C(Nc1n[nH]c2nc(-c3ccccc3)ccc12)C1CC1 [SB-708999],7%,9%,0%,20%,11%,3%,41%,35%,67%,0%,0%,3%,46%,0%,0%,99.5%,0%,0%,5%,5%
Cc1ccc(NC(=O)c2ccnc(N3CCCCC3)c2)cc1-c1ccc(C(=O)NCC2CC2)cc1 [GW775610],0%,0%,0%,0%,0%,0%,5%,21%,0%,19%,37%,9%,0%,21%,6%,0%,70%,0%,4%,4%
Nc1cccc(-c2ccc3c(N)n[nH]c3c2)c1 [GSK2193613],9%,29%,9%,0%,13%,14%,14%,0%,0%,0%,0%,0%,11%,14%,0%,15%,4%,16%,11%,16%
CNc1nccc(-c2ccc3c(N)n[nH]c3c2)n1 [GSK2206003],9%,18%,5%,0%,5%,2%,11%,50%,8%,31%,3%,0%,0%,32%,9%,28%,4%,0%,25%,1%
Cl.N#CCc1ccc(Nc2nccc(Nc3ccc(Oc4ccccc4)cc3)n2)cc1 [GW639905],0%,0%,0%,6%,0%,0%,46%,23%,96.3%,53%,0%,0%,0%,0%,0%,35%,10%,0%,0%,0%
CN(c1ccc(F)c(NC(=O)c2cccc(OC(C)(C)C#N)c2Cl)c1)c1ccc2nc(NC(=O)C3CC3)sc2n1,0%,41%,10%,2%,0%,14%,88%,66%,9%,67%,1%,1%,0%,0%,4%,0%,0%,1%,0%,0%
COc1cc(Nc2nccc(N3CCC(NS(=O)(=O)c4ccc(NC(C)=O)cc4)CC3)n2)cc(OC)c1OC [GSK1379825],0%,11%,6%,30%,55%,38%,96.8%,18%,38%,20%,0%,0%,83%,0%,0%,29%,0%,0%,6%,48%
Cc1cc(-c2ccnc(Nc3cccc(C#N)c3)n2)cc(C)c1O [GSK1440913],18%,21%,18%,19%,18%,16%,90.3%,27%,7%,0%,0%,0%,75%,1%,0%,99.1%,0%,0%,7%,28%
CN(c1ccc(NC(=O)Nc2cccc(Cl)c2)cc1)c1ccnc(N)n1.Cl [GW830707],40%,22%,34%,36%,62%,61%,76%,0%,17%,29%,0%,12%,0%,0%,0%,6%,32%,15%,9%,19%
COc1cccc(-c2nc(-c3ccccc3)[nH]c2-c2ccncc2)c1 [SB-610250],9%,25%,16%,0%,24%,0%,22%,31%,20%,0%,0%,0%,4%,21%,14%,0%,20%,0%,0%,0%
Nc1ncc(-c2cn[nH]c2)c2scc(-c3ccc4c(c3)CCN4C(=O)Cc3ccccc3)c12 [GSK2593067],0%,14%,5%,0%,0%,0%,97.6%,0%,0%,0%,3%,3%,0%,0%,0%,10%,0%,0%,29%,0%
CN(c1ccc2c(c1)nc(NCc1ccccc1)n2C)c1ccnc(Nc2ccc(CS(C)(=O)=O)cc2)n1.Cl [GW811603],20%,47%,0%,0%,0%,2%,87%,35%,28%,17%,0%,3%,0%,0%,1%,6%,1%,23%,4%,0%
Cc1ccc(O)cc1Nc1ccnc2ccc(C(C)(C)C)cc12 [GW856805],0%,98.2%,97.4%,92.5%,100%,97.1%,24%,32%,15%,24%,2%,0%,9%,6%,9%,13%,27%,34%,21%,12%
CC(C)NCC(Cc1ccccc1)NC(=O)c1cc(Br)c(-c2ccnc3[nH]ccc23)s1.Cl.Cl (stereo not drawn) [GSK1383281],0%,0%,16%,0%,2%,2%,6%,16%,0%,10%,11%,0%,0%,0%,0%,2%,0%,20%,0%,0%
COc1cccc(C2=C(Nc3cccc(O)c3)C(=O)NC2=O)c1 [SB-390771],10%,18%,11%,16%,31%,16%,49%,23%,0%,2%,3%,0%,6%,26%,0%,16%,0%,0%,0%,2%
Cc1cccc(Nc2nc(N[C@H]3CCCC[C@H]3N)ncc2C(N)=O)c1.Cl [GSK986310],21%,9%,32%,25%,15%,4%,17%,20%,0%,21%,8%,27%,27%,49%,0%,0%,2%,12%,84%,0%
Cc1cccc(Nc2nc(NCCN)ncc2C(N)=O)c1 [GSK1292139],52%,58%,1%,0%,0%,0%,50%,4%,0%,10%,0%,0%,79%,33%,0%,0%,16%,5%,49%,0%
